Measurements from PubChem BioAssay.
The source made the active and inactive calls.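 The calls were made as follows: active = compounds killing one labelled cell type while sparing the other, by normalised counts and ratio limits, not self-fluorescent; inactive = the rest.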

Test: differential killing of epithelial or mesenchymal cells, primary screen, imaging, PC-3E GFP, TEM4-18 mCherry, co-culture (AID 1345086);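 also: cells exposed to compound for 72 h before imaging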;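 as to red/green cell ratio (normalised): normalised mesenchymal count divided by normalised epithelial count so high means epithelial killing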
Conditions: imaging cell counts, at 1 µM; for red/green cell ratio (normalised): actives lie on both sides, counts scaled to control wells, 1 = unselective
[1] = measured here: epithelial PC-3E GFP cell survival
[2] = measured here: mesenchymal TEM4-18 mCherry cell survival

Row | Structure (SMILES) | red/green cell ratio (normalised) | normalised cell number [1] | normalised cell number [2]
1 | C[C@]12C=CC(=O)NC1CCC1C2CC[C@@]2(C)C1CC[C@@H]2C(=O)Nc1cc(C(F)(F)F)ccc1C(F)(F)F (some centres undefined) | 0.83 (inactive) | 1.1 | 0.91
2 | CC(C)=CCCC(C)C1CC[C@@]2(C)C3=C(CC[C@]12C)C1(C)CC[C@H](O)C(C)(C)C1CC3 (some centres undefined) | 1.05 (inactive) | 1.09 | 1.14
3 | CCC1=CC2CN(C1)Cc1c([nH]c3ccccc13)[C@@](C(=O)OC)(c1cc3c(cc1OC)N(C)[C@H]1[C@@](O)(C(=O)OC)[C@H](OC(C)=O)[C@]4(CC)C=CCN5CC[C@]31[C@@H]54)C2 (some centres undefined) | 1.47 (inactive) | 0.13 | 0.2
4 | Cc1cc(O)c(C(=O)c2c(O)cccc2O)c(C(=O)O)c1 | 0.99 (inactive) | 1.15 | 1.14
5 | COC1=CC(=O)C(C)=C(C[C@@H](C)O)C1=O | 1.12 (inactive) | 0.99 | 1.11
6 | Cc1ccc(S[C@H]2OC3COC(c4ccccc4)OC3[C@@H]3OC(=O)N[C@H]23)cc1 (some centres undefined) | 1.55 (inactive) | 0.36 | 0.55
7 | CC/C=C1C=C(/C=C/CO)C(=O)O/1 | 1.01 (inactive) | 1.05 | 1.06
8 | CCC(C)[C@H]1O[C@]2(C=C[C@@H]1C)C[C@@H]1C[C@@H](C/C=C(\C)[C@@H](OC3C[C@H](OC)C(O[C@H]4C[C@H](OC)[C@@H](O)[C@H](C)O4)[C@H](C)O3)[C@@H](C)/C=C/C=C3\COC4[C@H](OC)C(C)=C[C@@H](C(=O)O1)[C@]34O)O2 (some centres undefined) | 0.83 (inactive) | 1.13 | 0.93
9 | O=C1NCC[C@H]1Oc1ccc(Oc2cnc3ccc(Cl)cc3n2)cc1 | 0.76 (inactive) | 1.18 | 0.9
10 | CC1(C)C[C@]2(C)CC(=O)O[C@H]3OC(=O)[C@@H]4CC[C@@H]1[C@]342 | 0.92 (inactive) | 1.05 | 0.96
11 | C=CCOC(=O)N1C(=O)O[C@H]2C(OC(C)=O)C(COC(C)=O)O[C@H](Sc3ccc(C)cc3)[C@H]21 (some centres undefined) | 0.89 (inactive) | 1.08 | 0.97
12 | C[C@@H]1OC(O[C@H]2[C@H](O)[C@@H](O)[C@H](OC[C@H]3O[C@@H](OC(=O)[C@]45CCC(C)(C)CC4C4=CCC6[C@@]7(C)CC[C@H](OC8OC[C@H](O)[C@H](O)[C@H]8OC8O[C@@H](C)[C@H](O)[C@@H](O)[C@H]8O)[C@@](C)(CO)C7CC[C@@]6(C)[C@]4(C)CC5)[C@H](O)[C@@H](O)[C@@H]3O)O[C@@H]2CO)[C@H](O)[C@H](O)[C@H]1O (some centres undefined) | 0.98 (inactive) | 0.96 | 0.93
13 | [N-]=[N+]=NC1[C@@H](O)C2OC(c3ccccc3)OCC2O[C@@H]1Sc1ccccc1 (some centres undefined) | 1.1 (inactive) | 0.95 | 1.04
14 | OC[C@H]1O[C@H](OCCCc2ccc(O)cc2)[C@H](O)[C@@H](O)[C@@H]1O | 1.19 (inactive) | 0.9 | 1.07
15 | CC1=C2[C@H](C=C3CCC[C@@H](C)[C@]3(C)[C@@H]2O)OC1=O | 0.84 (inactive) | 1.01 | 0.85
16 | Clc1ccc(Br)cc1/C=C/C1CCCNC1 (centres undefined) | 0.95 (inactive) | 1.16 | 1.1
17 | CO[C@H]1OC2COC(c3ccccc3)OC2[C@H](OCc2ccccc2)[C@@H]1OCc1ccccc1 (some centres undefined) | 1 (inactive) | 1.15 | 1.15
18 | Oc1ccc(Oc2cnc3ccc(Cl)cc3n2)cc1 | 0.74 (inactive) | 1.41 | 1.05
19 | O=C1Cc2cc(O)ccc2O1 | 1.26 (inactive) | 0.91 | 1.14
20 | NCC1O[C@@H](OC2C(N)C[C@@H](N)C(OC3OC(CO)[C@@H](O)C(N)[C@H]3O)[C@H]2O)C(O)[C@@H](O)C1O (some centres undefined) | 1.1 (inactive) | 1.02 | 1.13
21 | COC(=O)CCC(C)[C@H]1CCC2C3C(C[C@H](O)[C@@]21C)[C@@]1(C)CC[C@@H](O)C[C@H]1C[C@H]3O (some centres undefined) | 1.15 (inactive) | 0.89 | 1.02
22 | O=C[C@H](O)[C@@H](O)[C@H](O)CO | 0.99 (inactive) | 0.97 | 0.97
23 | CO[C@H]1CC(O[C@@H]2/C(C)=C/C[C@@H]3C[C@@H](C[C@]4(C=C[C@H](C)[C@@H](C5CCCCC5)O4)O3)OC(=O)[C@@H]3C=C(C)[C@@H](O)C4OC/C(=C\C=C\[C@@H]2C)[C@]43O)O[C@@H](C)C1O[C@H]1C[C@H](OC)[C@@H](O)[C@H](C)O1 (some centres undefined) | 1.04 (inactive) | 1.06 | 1.1
24 | CC(CC(=O)N1CCOC1=O)N1C(=S)OC[C@@H]1Cc1ccccc1 (some centres undefined) | 1.09 (inactive) | 0.88 | 0.95
25 | COc1ccc2cc(C(C)=O)ccc2c1 | 1.13 (inactive) | 0.99 | 1.12
26 | C[C@@H]1[C@H](O)[C@@H](C)/C=C/C=C/C=C/C=C/C=C/C=C/C=C/[C@H](OC2O[C@H](C)[C@@H](O)[C@H](N)[C@@H]2O)C[C@@H]2O[C@](O)(C[C@@H](O)C[C@@H](O)[C@H](O)CC[C@@H](O)C[C@@H](O)CC(=O)O[C@H]1C)C[C@H](O)[C@H]2C(=O)O (some centres undefined) | 0.82 (inactive) | 1.26 | 1.03
27 | CC(=O)OCC1O[C@@H](OC(C)=O)C(NC(=O)OCc2ccccc2)[C@@H](OC(C)=O)C1OC(C)=O (some centres undefined) | 0.94 (inactive) | 1.16 | 1.09

Row | Structure (SMILES) | red/green cell ratio (normalised) | normalised cell number [1] | normalised cell number [2]
28 | Cc1ccc(S[C@H]2OC(CO)C(O)[C@@H]3OC(=O)N[C@H]23)cc1 (some centres undefined) | 0.98 (inactive) | 1.01 | 0.99
29 | Cc1c(F)c(F)cc(C(=O)NC(=O)NC2CC2)c1F | 1 (inactive) | 1.02 | 1.02
30 | CC1=CC2C(C(C)C)CCC(C)(O)C2CC1 (centres undefined) | 1.01 (inactive) | 1.1 | 1.11
31 | CC(=O)O[C@H]1CC[C@]2(C)C3CC[C@@]4(C)C(CC5O[C@@]6(CCC(C)CO6)[C@@H](C)C54)C3CC[C@@H]2C1 (some centres undefined) | 1.09 (inactive) | 0.87 | 0.95
32 | C=CCSC[C@@H](N)C(=O)O | 0.86 (inactive) | 1.23 | 1.06
33 | CC(=O)[C@H]1CCC2C3C=CC4=CC(=O)CC[C@@]4(C)C3CC[C@@]21C (some centres undefined) | 0.68 (inactive) | 1.28 | 0.87
34 | O=C1C[C@@H](O)[C@]23Oc4ccc(O)c5c4[C@](Oc4cccc1c42)(O3)C1O[C@@H]1[C@H]5O (some centres undefined) | 0.97 (inactive) | 1.1 | 1.07
35 | CC1(C)S[C@@H]2[C@H](NC(=O)C(N)c3ccc(O)cc3)C(=O)N2[C@H]1C(=O)O (some centres undefined) | 0.84 (inactive) | 1.22 | 1.02
36 | COC(=O)CCC(C)C1CCC2C3CC[C@@H]4C[C@H](O)CC[C@]4(C)C3C[C@H](O)[C@]12C (some centres undefined) | 0.9 (inactive) | 1.05 | 0.94
37 | O=C(O)C(O)C(O)C(O)C(O)C(=O)O (centres undefined) | 1.01 (inactive) | 1.04 | 1.05
38 | CO[C@H]1/C=C/O[C@@]2(C)Oc3c(C)c(O)c4c(O)c(c(/C=N/N5CCN(C)CC5)c(O)c4c3C2=O)NC(=O)/C(C)=C\C=C\[C@H](C)[C@H](O)[C@@H](C)[C@@H](O)[C@@H](C)[C@H](CC(C)=O)[C@@H]1C | 0.98 (inactive) | 1.05 | 1.03
39 | COC(=O)C[C@H]1C(C)(C)C(=O)[C@@H]2CC3C4=CC(=O)O[C@@H](c5ccoc5)[C@]4(C)CCC3C1(C)C2=O (some centres undefined) | 1.11 (inactive) | 0.84 | 0.94
40 | COc1c(N2CC[C@@H](CN)C2)c(F)cc2c(=O)c(C(=O)O)cn(CCCN3C(=O)c4ccccc4C3=O)c12 | 1.07 (inactive) | 1.03 | 1.1
41 | O=C(O)C1O[C@@H](O)[C@@H](O)[C@@H](O)C1O (some centres undefined) | 0.93 (inactive) | 1.22 | 1.13
42 | CCC1OC(=O)[C@H](C)C(=O)[C@H](C)[C@@H](OC2O[C@H](C)C[C@H](N(C)C)[C@H]2O)[C@](C)(OC)C[C@@H](C)C(=O)[C@H](C)[C@H]2N(CCCCn3cnc(-c4cccnc4)c3)C(=O)O[C@@]12C (some centres undefined) | 1.16 (inactive) | 1.06 | 1.23
43 | O=C(O)C1CCN(C(=O)OCc2ccccc2)CC1 | 1.04 (inactive) | 0.9 | 0.94
44 | CO/C(C)=C1/C(=O)C(CO)OC1O (centres undefined) | 1.02 (inactive) | 0.93 | 0.95
45 | CC(=O)OC1CCC2(C)C(=CC=C3C2CCC2(C)C3CCC2C(C)/C=C/C(C)C(C)C)C1(C)C (centres undefined) | 1.04 (inactive) | 0.92 | 0.96
46 | CCC(CCC(C)[C@H]1CCC2C3CC=C4C[C@@H](O)CC[C@]4(C)C3CC[C@@]21C)C(C)C (some centres undefined) | 1.04 (inactive) | 1.04 | 1.08
47 | CC(=C\C(=O)O)/C=C(\C)C[C@H](C)CCCC[C@H]1OC(=O)[C@@H]1CO | 1 (inactive) | 0.95 | 0.95
48 | CCC(=O)O[C@]1(C(=O)SCF)[C@H](C)CC2C3CC(F)C4=CC(=O)C=C[C@]4(C)C3(F)[C@@H](O)C[C@@]21C (some centres undefined) | 1.04 (inactive) | 0.87 | 0.9
49 | O=C1CCC[C@@H](N2C(=S)OC[C@H]2c2ccccc2)C1 | 0.91 (inactive) | 1.1 | 1.01
50 | C[C@]12CCC3c4ccc(O)cc4C[C@@H](CCCCCCCCCS(=O)CCCC(F)(F)C(F)(F)F)C3C1CC[C@@H]2O (some centres undefined) | 1.23 (inactive) | 0.99 | 1.21
51 | Cc1ccc(S[C@H]2OC(COS(=O)(=O)c3ccc(C)cc3)C(O)[C@@H]3OC(=O)N[C@H]23)cc1 (some centres undefined) | 0.86 (inactive) | 1.19 | 1.02
52 | CC(=O)O[C@H]1CC[C@@]2(C)C(=CCC3C2CC[C@@]2(C)C3CC[C@@H]2C(C)CCCC(C)C)C1 (some centres undefined) | 1.16 (inactive) | 0.99 | 1.15
53 | NC(=O)c1c(Cl)nc(Cl)c2ccccc12 | 1.12 (inactive) | 0.92 | 1.03
